Screening data as filed in PubChem.
Hits are enriched below; roughly 28% of the tested compounds scored in any of these assays.
CYP2C9 inhib = blocks human cytochrome P450 2C9; P11712; CYP2C9 Supersomes, luciferin-H conversion, luminescence; inhibition, % at 5 µM; 96,000 tested, 20% active; AID 777;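 active = blocking of liver enzyme CYP2C9 beyond about 50% at 5 µM, limit read from the data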
Mac1 fbg enh = CD11b/CD18-fibrinogen binding enhancement; K562 CD11b/CD18 adhesion to fibrinogen, ATPlite luminescence; activation, % at 10 µM; 93,000 tested, 0.07% active; AID 1499;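 active = 10 µM primary screen giving 50% or more activity, confirmed by 40% or more on retest at that dose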
Mac1 fbg inh = inhibitors of human CD11b/CD18 binding to fibrinogen | 93,000 tested, 0.54% active | inhibition, % at 10 µM | AID 1497 | P05107+P11215 | K562 CD11b/CD18 adhesion to fibrinogen, ATPlite luminescence; Mn2+ added to activate the integrin;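 active = primary inhibition of 50% or more at 10 µM, then 40% or more on retest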
CYP2C19 inh = inhibitors of human CYP2C19; inhibition, % at 5 µM; 96,000 tested, 21% active; CYP2C19 Supersomes, luciferin-H EGE luminescence, 30 min;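 active = CYP2C19 inhibition above a set limit at 5 µM in the primary screen, cut at about 50% in these data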
Target sequence (P33261 whole entry, looked up): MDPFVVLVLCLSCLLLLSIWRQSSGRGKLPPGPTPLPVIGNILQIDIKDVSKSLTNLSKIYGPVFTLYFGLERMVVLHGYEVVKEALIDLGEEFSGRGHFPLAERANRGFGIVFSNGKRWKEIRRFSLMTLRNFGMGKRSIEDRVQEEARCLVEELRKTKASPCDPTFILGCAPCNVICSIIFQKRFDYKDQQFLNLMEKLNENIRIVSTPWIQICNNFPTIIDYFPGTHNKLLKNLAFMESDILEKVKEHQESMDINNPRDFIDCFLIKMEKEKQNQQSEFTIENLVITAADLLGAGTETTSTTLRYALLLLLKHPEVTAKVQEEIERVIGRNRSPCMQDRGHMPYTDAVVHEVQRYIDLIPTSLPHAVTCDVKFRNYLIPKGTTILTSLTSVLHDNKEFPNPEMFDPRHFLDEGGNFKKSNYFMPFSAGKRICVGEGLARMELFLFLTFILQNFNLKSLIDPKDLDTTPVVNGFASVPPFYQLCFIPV
CYP2C9 act = increases human cytochrome P450 2C9 activity. P11712. recombinant CYP2C9, luciferin-H conversion, luminescence; active compounds read high; factor 1 = untreated enzyme, 0 = blocked. activation factor at 5 µM. 96,000 tested, 1.4% active. AID 1024;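 active = activation factor of 2 or more for CYP2C9 at a 5 µM dose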
CYP2C19 activ = cytochrome P450 2C19 (human) activation; P33261; recombinant CYP2C19, luciferin-H EGE luminescence; active compounds read high; 0 = fully inhibited enzyme, 1 = untreated enzyme; activation factor at 5 µM; 96,000 tested, under 10 active;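 active = activation factor of at least 2 at 5 µM in the primary screen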
Large screens that a line does not name were inactive.

COc1ccc(F)cc1S(=O)(=O)N1CCC(C(N)=O)CC1	CYP2C9 act 2.4
O=C(Nc1ccc(Cl)cn1)c1ccc(COCC(F)(F)C(F)F)o1	CYP2C19 inh 72
C1CCC(OCCN2CCN(CCOC3CCCCC3)CC2)CC1	none
O=C1CC(c2ccccc2)CC(O)=C1C=NCc1ccc(Cl)cc1 (configuration not stated)	none
CC(SCc1ccccc1)C(=O)Nc1ccccc1-c1ccccc1 (configuration not stated)	none (no result: CYP2C9 inhib, CYP2C19 inh, CYP2C9 act, CYP2C19 activ)
O=C(O)c1ccc(CN2CCCCC2)o1	none
CCOC(=O)Cc1csc(/N=C/c2c(O)n(-c3ccc(C)c(C)c3)c(=O)c3ccccc23)n1	none (no result: CYP2C9 inhib, CYP2C19 inh, CYP2C9 act, CYP2C19 activ)
CCOC(=O)c1c(-c2ccccc2)csc1NC(=O)c1cccc(N2C(=O)CCC2=O)c1	CYP2C9 inhib 83.8 (no result: Mac1 fbg enh, Mac1 fbg inh)
O=C(Nc1ccccc1Cl)N1CCN(c2ccc3nnc(-c4ccccc4)n3n2)CC1	CYP2C9 inhib 88.6, CYP2C19 inh 68.6
CCCCC(=O)Nc1nnc(C)s1	none
CC(C)(C)c1[nH]nc2c1C(c1ccc(OC(=O)c3ccco3)cc1)C(C#N)=C(N)O2 (configuration not stated)	CYP2C9 inhib 71, CYP2C19 inh 65 (no result: Mac1 fbg enh, Mac1 fbg inh)
CN=C(Nc1ccccc1OC)SC1CC(=O)N(c2ccc(C(=O)OC)cc2)C1=O (configuration not stated)	none
CCSc1nnc(NC(=O)CSc2nc(C)cc(C)n2)s1	CYP2C19 inh 61
COc1ccc(NC(=O)[C@@H]2[C@@H]3C(=O)N(C4CCCCC4)C(=O)[C@@H]3C3c4ccccc4C=CN32)cc1 (some centres not stated)	CYP2C9 inhib 57
COc1cc(-c2nc3ccccn3c2NCC2CCCO2)ccc1O (configuration not stated)	none
Cc1ccc(S(=O)(=O)/N=C2/NC(=O)/C(=C\c3ccco3)S2)cc1	none
Cc1ccc(/C=N/N2CCN(Cc3cccc4ccccc34)CC2)o1	none
COc1cccc2sc(N(CCCN(C)C)C(=O)c3sc4ccccc4c3Cl)nc12	none (no result: CYP2C9 inhib, CYP2C19 inh, CYP2C9 act, CYP2C19 activ)
CC(=O)N1C(c2ccccc2)CC(=O)OC1c1ccc2c(c1)OCO2 (configuration not stated)	CYP2C19 inh 68.8
CS(=O)(=O)N(CC(=O)NCCSCc1cccc(Cl)c1)c1ccc2c(c1)OCO2	CYP2C9 inhib 82.5, CYP2C19 inh 87.7
COc1ccc(C(=O)Oc2ccc(C(C)=O)cc2)c(OC)c1	CYP2C19 inh 59
CCOC(=O)CSC1=C(C#N)C(c2ccc(C)cc2)C2=C(CCCC2=O)N1 (configuration not stated)	CYP2C9 inhib 77.8
CC(NC(=O)Cc1ccc(F)cc1)c1ccccc1 (configuration not stated)	none (no result: Mac1 fbg enh, Mac1 fbg inh)
CC(=O)OCCCN1C(=O)c2ccc(Br)cc2C1=O	CYP2C19 inh 56.7
CC(=O)Nc1cccc(NC(=O)C2CCCN2C(=O)Nc2ccc(C)cc2)c1 (configuration not stated)	none
COc1ccc(Cn2c(=O)oc3ccc(C)cc32)cc1OC	CYP2C9 inhib 79.4, CYP2C19 inh 98.3
O=c1c2ccccc2c(-c2ccccc2)nn1-c1cc(Cl)ccc1[N+](=O)[O-]	CYP2C19 inh 61
Cc1sc2nc(NCCO)[nH]c(=O)c2c1C	none
Clc1ccc(CSc2nnc(Cn3cnc4ccccc43)o2)cc1	CYP2C9 inhib 66.6
COc1cc(-n2ccnc2SC)c(Cl)cc1Cl	CYP2C19 inh 53.6 (no result: Mac1 fbg enh, Mac1 fbg inh)
COc1ccc(C2C(C(=O)OCC(=O)NC(C)(C)C)CCC(=O)N2c2ccc(C)cc2)cc1OC (configuration not stated)	none
CCn1c(SCC(=O)c2cccs2)nnc1-c1cccs1	CYP2C19 inh 98
O=C(CN1C(=O)c2ccccc2S1(=O)=O)NCc1ccccn1	none
OCC1CCCN1C(=S)Nc1ccccc1 (configuration not stated)	none (no result: Mac1 fbg enh, Mac1 fbg inh)
COC(=O)COC(=O)c1ccc(Oc2nc(OC)nc(N(C)C)n2)cc1	none
COc1ccc(OC)c(NC(=O)COC(=O)c2c3c(nc4ccccc24)CCCC3)c1	CYP2C9 inhib 52
Clc1cccc(Nc2ncnc3ccc(Br)cc23)c1	none
CCC1(C)Cc2ccccc2-c2c1c(=O)n(Cc1ccccc1)c1nnnn21 (configuration not stated)	none
CC(C)(C)c1ccc(NC(=O)COC(=O)CCN2C(=O)c3cccc([N+](=O)[O-])c3C2=O)cc1	none (no result: CYP2C9 inhib, CYP2C19 inh, CYP2C9 act, CYP2C19 activ)
O=C(O)c1cnn2c1NC(c1cccs1)CC2C(F)(F)F (configuration not stated)	none
